PAX8 reporter = lowers PAX8-driven luciferase in RMG-I cells | inhibition, % at 12.6 µM | RMG-I TPO-luciferase reporter, SteadyGlo, 24 h | hit rate 1.2% among 360,000 | AID 652154;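 active = mean replicate inhibition at least 60% with every replicate also reaching 60%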;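 note: luciferase light reporting Pax8 driven TPO promoter activity; plate controls were median of neutral control wells for no effect and mitoxantrone controls for full effect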
CF NFkB inh = inhibitors of cystic fibrosis induced NF-kB; inhibition, % at 5 µM; AID 588850; KKLEB NF-kB-GFP reporter, PAF-induced, GFP fluorescence overnight; hit rate 0.86% among 360,000;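 active = at least 50% inhibition at 5 µM, scaled per plate between neutral and stimulator controls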;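 note: PAF is a Pseudomonas aeruginosa culture filtrate used as stimulus; plate controls were PAF-stimulated DMSO wells for no effect and unstimulated DMSO wells for full effect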
HIF-2a block = inhibitors of HIF-2a | AID 624352 | 786-0 RCC cells HIF-2a reporter, luciferase luminescence, overnight | hit rate 0.72% among 360,000 | inhibition, % at 18.8 µM;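 active = inhibition of the luminescence signal of 40% or more relative to plate controls, in a single-dose primary screen at 18.75 µM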
EWS-Fli inh = blocks EWS/Fli oncoprotein-driven transcription; A673 NR0B1-luciferase reporter, viability-normalised; inhibition, % at 12.6 µM; hit rate 0.67% among 350,000; AID 651661;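 active = mean inhibition of at least 50% after viability correction, with every replicate also passing that limit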;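 note: firefly luciferase signal divided by Alamar Blue viability fluorescence both relative to DMSO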
KKLEB tox = reduces viability of KKLEB cystic fibrosis airway cells | KKLEB CF airway cells viability, ATPlite luminescence, overnight; active compounds read low; cells stimulated with P. aeruginosa culture filtrate | activity change (cytotoxicity), % at 5 µM | hit rate 0.36% among 360,000;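 active = corrected activity change at or below -50% at 5 µM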
Numbers without * were called inactive; / = no result shown; ! = not confirmed by another sample. Most compounds without a hit are left out; they make up all but 2.1% or so of the library.

SMILES	PAX8 reporter	CF NFkB inh	HIF-2a block	EWS-Fli inh	KKLEB tox
Cc1cc(N2C(=O)C(O)=C(C(=O)c3ccc(C)o3)C2c2cccc(Cl)c2)no1 (stereo unspecified)	-8.0	-18.7	12.5	4.0	8.4
C[C@@H]1CN([C@H](C)CO)C(=O)Cc2cc(NC(=O)Cc3ccccc3)ccc2O[C@@H]1CN(C)Cc1ccc(C(F)(F)F)cc1	85.9*	/	/	/	/
CC[C@@H](C)[C@@H]1CN([C@@H](CN2CCC[C@H]2CN2C(N)=NC[C@H]2C(C)C)C(C)C)C(=N)N1CCCC1CCCC1	84.4*	3.1	0.1	-6.0	-6.8
OC[C@@H]1[C@@H](c2ccc(-c3cccnc3)cc2)[C@@H]2CN(Cc3ccccn3)CCCCN12	13.2	/	/	9.4	/
O=C(Nc1ccc(F)cc1)N1CCCCN2[C@H](CO)[C@@H](c3ccc(C#Cc4ccccc4)cc3)[C@@H]2C1	24.4	/	/	7.4	/
C(=C\c1ccc(C2[C@@H]3CN(Cc4ccc5c(c4)OCO5)C[C@H]2N3)cc1)/c1ccccc1 (stereo partly specified)	81.0*!	/	/	-10.6	/
NC(=O)c1ccsc1NC(=O)CCS(=O)(=O)c1ccc(Cl)cc1	64.7*	14.3	-16.5	10.4	6.8
O=C(NC1CC1)c1ccc2c(c1)C1C3CCC(C3)C1C(c1ccccc1)N2 (stereo unspecified)	115.3*	-17.6	21.3	-2.7	1.7
COc1ccc(N2C(=O)CC(Sc3nnnn3-c3ccc(F)cc3)C2=O)cc1 (stereo unspecified)	95.0*	27.2	-0.2	13.4	-2.4
COc1ccc(CNc2nc3c(c(=O)n(Cc4ccc(F)cc4)c(=O)n3C)n2C)cc1	71.0*	23.0	26.7	/	24.2
COC(=O)c1c(NC(=O)Cc2ccccc2)sc2c1CC(C)(C)NC2(C)C	-1.2	16.3	7.0	0.5	-17.5
CN1C(=O)c2cc(NC(=O)C3CCCC3)ccc2OC[C@@H]2O[C@H](CC(=O)Nc3ccccc3)CC[C@@H]21	20.4	/	/	12.3	/
COc1ccc(S(=O)(=O)Nc2ccc3c(c2)CC(=O)N([C@@H](C)CO)C[C@H](C)[C@@H](CN(C)Cc2ccc(C(F)(F)F)cc2)O3)cc1	83.0*	/	/	4.0	/
CO[C@H]1CN(C)C(=O)c2ccc(NC(=O)C3CCOCC3)cc2OC[C@@H](C)N(C(C)=O)C[C@H]1C	-3.9	/	/	-4.3	/
Nc1nnc(SCC(=O)Nc2sc3c(c2C(=O)c2ccccc2)CCCC3)s1	27.7	-22.8	10.8	22.8	9.5
CCOC(=O)C(Oc1ccc2c(-c3ccc(OC)cc3)cc(=O)oc2c1C)c1ccccc1 (stereo unspecified)	/	23.2	16.2	/	-3.3
C[C@@H]1CCCCO[C@@H](CN(C)Cc2ccc(Cl)c(Cl)c2)[C@@H](C)CN([C@H](C)CO)C(=O)c2cc(NC(=O)Nc3ccccc3)ccc2O1	14.3	-4.6	-10.9	-2.8	-0.4
CCCN(C)C[C@H]1OCCCC[C@@H](C)Oc2ccc(NC(=O)c3ccccc3)cc2C(=O)N([C@H](C)CO)C[C@H]1C	83.3*	/	/	5.0	/
COc1ccc(/C=N\NC(=O)c2ccccc2OC)cc1COc1c(F)c(F)c(F)c(F)c1F	64.4*	-29.8	-1.7	12.4	17.7
C[C@@H]1CCCCO[C@@H](CN(C)C(=O)C2CCCCC2)[C@H](C)CN([C@H](C)CO)C(=O)c2cc(NS(=O)(=O)c3ccc(Cl)cc3)ccc2O1	79.3*	/	/	41.8	/
O=C(Nc1cccc(F)c1)N1CC(=O)N2[C@@H](CO)[C@@H](c3ccc(-c4ccccc4)cc3)[C@@H]2C1	5.7	/	/	-2.3	/
CSc1ccc(Cl)c(C(=O)Nc2ccc(Cl)cn2)c1	3.8	-9.4	-28.1	43.3	-1.6
Cc1ccccc1N=C1N=C(N)c2ccccc21	137.7*	-1.6	11.3	7.2	3.6
CC(=O)Nc1cccc(-c2cc(NC=O)c3ncc(-c4cccc(C(C)=O)c4)n3c2)c1	81.4*	47.5	14.1	19.2	-25.1
CC(C)NC(=O)Nc1ccc2c(c1)C(=O)N([C@H](C)CO)C[C@@H](C)[C@@H](CN(C)C(=O)NC1CCCCC1)OCCCC[C@@H](C)O2	-21.8	/	/	/	/
COc1ccc(CC(N)c2csc(NC(=O)Nc3ccccc3Oc3ccccc3)n2)cc1 (stereo unspecified)	3.3	19.9	4.4	25.7	-16.1
Cc1ccc(-c2cc(NC=O)c3ncc(-c4cnn(C)c4)n3c2)cc1	34.5	12.9	-40.7	56.5*	-15.5
Cc1cc(OCC(=O)NC(C)C)cc(C)c1Br	65.1*	-4.3	-12.6	5.5	11.3
